# Screening data as filed in PubChem.
# This is a sample that favours compounds with a hit; in the whole collection about 0.45% have one here.
# EPAC2 agonist = agonists of human EPAC2 (RAPGEF4); Q8WZA2; EPAC2 activation, biochemical qHTS; response scale: 100% = 6.5 mM cAMP response; Potency, µM (titrated, usually from 154 µM), hits mostly activators; hit rate 0.079% among 360,000; AID 720711; note: nearly all actives have a fitted effect of over 50% in size
#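 EPAC2 (100 nM) mixed with Rap1B loaded with BODIPY-GDP (250 nM) plus 50 uM unlabeled GDP; compounds pinned in, 5 min RT, then read every 5 min for 30 min (ex 480, em 540 nm). Normalized to cAMP control.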
# USP1 inh = inhibitors of human USP1/UAF1 deubiquitinase | O94782 | recombinant USP1/UAF1, Ub-Rhodamine cleavage fluorescence | Potency, µM (highest dose often 57.1 µM), most hits filed as inhibitors | hit rate 0.23% among 390,000 | AID 743255; note: nearly all actives have a fitted effect of over 60% in size
#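 USP1/UAF1 complex (1 nM) preincubated 15 min at room temperature with compound, then Ub-Rho substrate (150 nM final) added. Kinetic fluorescence at 480/540 nm over 6 reads at 60 s intervals; 50 mM HEPES pH 7.8, 0.5 mM EDTA, 0.1 mg/ml BSA, 1 mM TCEP, 0.01% Tween-20.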
# USP2a inh = inhibitors of human ubiquitin-specific protease USP2a. O75604. USP2 core, Ub-CHOP2 coupled fluorogenic reporter, 485/531. Potency, µM (highest dose often 38.3 µM), usual class: inhibitors. hit rate 0.01% among 330,000. AID 463254
#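 Cell-free coupled assay: 10nM USP2 core preincubated 30min RT with compound in Tris-HCl pH 8.0/CaCl2/CHAPS buffer, then 25nM Ub-CHOP2 and 25nM reporter substrate; fluorescence (Ex 485/Em 531) read after 60min RT, normalized to NEM inhibition, concentration-response curves fitted.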
# EPAC1 agonist = activates human EPAC1 exchange factor. O95398. EPAC1 agonist qHTS, biochemical assay; response scale: 100% = response to 6.5 mM cAMP. Potency, µM (doses to about 154 µM), hits mostly activators. hit rate 0.073% among 360,000. AID 720707; note: nearly all actives have a fitted effect of over 60% in size
# Target sequence (O95398 whole entry, looked up): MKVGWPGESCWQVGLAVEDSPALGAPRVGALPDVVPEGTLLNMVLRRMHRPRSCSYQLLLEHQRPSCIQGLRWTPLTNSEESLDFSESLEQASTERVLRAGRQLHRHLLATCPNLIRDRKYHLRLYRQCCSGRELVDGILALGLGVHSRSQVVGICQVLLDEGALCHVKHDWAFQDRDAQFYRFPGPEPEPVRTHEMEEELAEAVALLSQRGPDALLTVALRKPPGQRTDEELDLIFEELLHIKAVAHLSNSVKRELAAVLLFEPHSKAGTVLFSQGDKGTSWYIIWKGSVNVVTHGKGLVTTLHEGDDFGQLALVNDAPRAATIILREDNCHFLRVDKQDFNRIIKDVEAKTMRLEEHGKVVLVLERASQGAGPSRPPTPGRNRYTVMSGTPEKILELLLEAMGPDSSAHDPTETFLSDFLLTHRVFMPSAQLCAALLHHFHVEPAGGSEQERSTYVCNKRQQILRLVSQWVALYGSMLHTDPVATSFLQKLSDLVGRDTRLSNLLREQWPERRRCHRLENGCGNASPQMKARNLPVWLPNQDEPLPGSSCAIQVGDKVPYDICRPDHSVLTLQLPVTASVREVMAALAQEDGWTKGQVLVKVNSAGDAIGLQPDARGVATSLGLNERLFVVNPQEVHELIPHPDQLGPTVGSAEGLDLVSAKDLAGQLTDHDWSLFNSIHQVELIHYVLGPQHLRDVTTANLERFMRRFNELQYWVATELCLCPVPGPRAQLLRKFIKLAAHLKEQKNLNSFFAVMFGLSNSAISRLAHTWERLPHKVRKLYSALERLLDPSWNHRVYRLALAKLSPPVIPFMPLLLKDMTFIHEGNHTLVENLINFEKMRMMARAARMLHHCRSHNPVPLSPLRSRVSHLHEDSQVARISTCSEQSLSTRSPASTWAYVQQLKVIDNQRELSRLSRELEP
#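 EPAC1 100 nM, Rap1B–BODIPY-GDP 250 nM, unlabeled GDP 50 uM; compound titration; 5 min RT; kinetic read ex480/em540 at 5-min intervals ×30 min; data normalized to 6.5 mM cAMP agonist control.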
# EPAC2 antagonist = EPAC2 (human) antagonism | Potency, µM (titrated, usually from 114 µM), most hits filed as inhibitors | EPAC2 GEF exchange of Rap1B-BODIPY-GDP, fluorescence | hit rate 0.18% among 360,000 | Q8WZA2; note: nearly all actives have a fitted effect of over 45% in size
# EPAC1 antag = blocks human EPAC1 exchange factor. AID 720709. EPAC1 GEF assay, Rap1b-BODIPY-GDP exchange fluorescence. O95398. hit rate 0.14% among 360,000. Potency, µM (titrated, usually from 115 µM), actives largely listed as inhibitors; note: nearly all actives have a fitted effect of over 50% in size
# Numbers stand for hits; n = inactive; u = inconclusive; x = no result given. Calls come from the whole dose curve; as a rule, active = well fitted curve in the direction sought with a large enough effect; inconclusive = small, poorly fitted or top-dose-only effect, or another doubt; inactive = no such curve, though single readings can be large; an effect the other way counts as inactive or inconclusive.
SMILES,EPAC2 agonist,USP1 inh,USP2a inh,EPAC1 agonist,EPAC2 antagonist,EPAC1 antag
COc1cccc(CNC(=O)Cn2c(=O)cc(C(F)(F)F)c3c(C)nn(C)c32)c1OC,x,n,x,x,x,x
CC1(C)CC(=O)c2cnc(N3CCc4ccccc43)nc2C1,n,n,n,n,n,n
COCCCNC(=O)C1CCN(C(=O)c2cnn(-c3ccccc3)c2-n2cccc2)CC1,x,n,x,x,x,x
CCCn1c(N)c(C(=O)CSc2nnc(-c3c[nH]c4ccccc34)n2C2CC2)c(=O)[nH]c1=O,n,n,n,n,n,n
COc1cc(NS(=O)(=O)c2ccc(Nc3nc(-c4ccccc4)cs3)cc2)nc(OC)n1,n,n,n,n,n,79µM
COc1ccccc1N1C(=O)C2C(C(=O)c3ccccc3)=NN(c3ccccc3)C2C1=O (stereo not drawn),n,u,n,u,n,n
COc1ccc(N2CCN(C(CNC(=O)C(=O)NCc3ccc(F)cc3)c3cccnc3)CC2)cc1 (stereo not drawn),x,n,x,x,x,x
CCCCN(CC)CCNc1ncnc2onc(-c3ccc(Cl)cc3)c12,x,n,x,x,x,x
CC(=O)N1CCn2c3c(c(=O)c4cc(C)ccc42)CCC31 (stereo not drawn),n,31.6µM,n,n,n,n
N#Cc1c(-c2ccccc2)nc(SCc2ccc(Cl)cc2)[nH]c1=O,n,u,n,n,u,79µM
O=C(Nc1ccccc1O)c1ccc2c(c1)C(=O)N(N1C(=O)c3ccccc3C1=O)C2=O,n,n,n,n,n,n
Cc1cc2ccccn2c1C(=O)c1ccc(Cl)c([N+](=O)[O-])c1,n,n,n,n,11µM,n
CCc1ccc(C(=O)c2cn(CC(=O)Nc3ccc(C)c(C)c3)c3ccccc3c2=O)cc1,x,n,x,x,x,x
Nc1ccc(Oc2ncccn2)cc1,n,7.9µM,n,n,n,u
CCc1ccc(S(=O)(=O)c2nnn3c2nc(Nc2cccc(C)c2C)c2sccc23)cc1,x,n,x,x,x,x
O=c1[nH]c2ccccc2nc1Cc1ccccc1,n,n,n,n,n,n
Cc1cc(C(=O)N2CCC2(C)C(=O)NS(=O)(=O)c2cccc(OC(F)F)c2)nn1C (stereo not drawn),n,x,x,n,n,n
COc1ccc(CN=Cc2[nH]c3ccc(Br)c(Cl)c3c2O)cc1,n,14.1µM,n,n,n,n
CNc1ccc2c3c(cccc13)C(=O)N(C)C2=O,u,n,u,100µM,n,n
Cn1c(N)c(C(=O)CSc2nnc(-c3c[nH]c4ccccc34)n2C2CC2)c(=O)[nH]c1=O,63µM,u,n,n,50µM,u
O=C(O)C1Nc2c(cccc2C(F)(F)F)C2C=CCC12 (stereo not drawn),x,x,n,x,x,x
CCN1CC=C2C(C#N)=C(N)C(C#N)(C#N)[C@H](c3cccc(OC)c3OC)[C@H]2C1,n,32µM,n,n,n,n
COc1ccc(N)c2c1C(=O)c1ccccc1C2=O,n,n,n,n,n,n
CCc1cccc(NC(=O)c2ccc(CNS(=O)(=O)c3ccc4c(c3)C(C)(C)C(=O)N4C)cc2)c1,x,n,x,x,x,x
CC1OC(Nc2ccc(N=Nc3ccccc3)cc2)C(O)C(O)C1O (stereo not drawn),n,n,n,n,n,n
SMILES,EPAC2 agonist,USP1 inh,USP2a inh,EPAC1 agonist,EPAC2 antagonist,EPAC1 antag
CC(/C=C1\SC(=S)N(NC(=O)c2ccccc2C)C1=O)=C\c1ccccc1,n,n,n,n,n,n
Cc1ccccc1C(=O)N/N=C/c1ccc([N+](=O)[O-])s1,n,n,n,n,n,n
O=C1CSC(=S)N1/N=C/c1ccc(O)c(O)c1O,n,u,n,n,n,25µM
COC(=O)Cc1c(C)c2ccc(OC(=O)c3ccco3)cc2oc1=O,6.3µM,n,n,n,n,n
COC(=O)Cc1c(C)c2cc(Cl)c(OC(=O)c3ccco3)cc2oc1=O,n,n,n,n,n,n
O=C1CSC(c2ccc(Cl)cc2Cl)N1c1ccccn1 (stereo not drawn),n,n,n,n,17.8µM,n
N#Cc1c(-c2ccccc2)nc(SCC(=O)Nc2ccc(OC(F)(F)Cl)cc2)[nH]c1=O,n,u,n,n,35µM,u
CC(/C=C1\SC(=S)N(NC(=O)c2ccc(C)cc2)C1=O)=C\c1ccccc1,n,n,n,n,n,n
COc1ccc(-c2cc(=O)oc3c(O)c(O)ccc23)cc1,n,n,n,n,n,35µM
O=C(O)C1Nc2c(O)cc(Cl)c([N+](=O)[O-])c2C2C=CCC12 (stereo not drawn),n,u,u,n,n,13µM
COc1ccc(C)c2sc(N(Cc3cccnc3)C(=O)C3CCCCC3)nc12,x,n,x,x,x,x
CCCCC(CC)CN=C(N)NC(N)=NCCCCCCN=C(N)NC(N)=NCC(CC)CCCC (stereo not drawn),n,32µM,u,n,u,u
COc1cccc(CNC(=O)[C@@H]2CCCN2C(=O)[C@@H]2CCCN2C(=O)c2cccc3ccccc23)c1,n,x,x,n,n,n
COc1ccc(-c2cc(C(F)F)n3ncc(C(=O)N4CCc5ccccc54)c3n2)cc1,100µM,n,n,n,n,n
O=C(CN1CCSC1=O)Nc1ccc(N2CCOCC2)cc1,n,n,n,n,n,n
COc1ccc(-c2cc(=O)oc3cc(OC(C)C(=O)O)ccc23)cc1 (stereo not drawn),n,n,n,n,n,n
COc1ccc(NC(=O)CSc2nc3sc4c(c3c(=O)n2-c2ccc(OC)cc2)CCN(C)C4)cc1,u,n,n,n,71µM,n
O=C(Nc1cccc(N=Cc2cc(Br)cc(Br)c2O)c1)c1ccco1,n,28.2µM,n,n,u,n
Cc1cccc(NC(=O)CN2C(=O)N/C(=C\c3ccccc3OCc3ccc(C(=O)O)cc3)C2=O)c1,n,n,n,n,n,28µM
Cc1ccc(OCc2cc(=O)n3cc(C)sc3n2)c(C)c1,x,n,x,x,x,x
O=C1C(Nc2ccccc2)=C(N2CCCCC2)C(=O)c2ccccc21,n,25µM,n,n,n,n
CN1CC=C2C(C#N)=C(N)C(C#N)(C#N)C(c3ccsc3)C2C1 (stereo not drawn),u,n,n,63µM,n,u
Cc1ccc(NC2=CC(=O)C(=O)c3ccccc32)c(C)c1,n,32µM,n,n,n,n
COCCN1C(=O)/C(=C/c2ccc(N3CCCC3)cc2)SC1=S,20µM,5µM,u,u,n,n
COc1ccc(CCC(=O)Nc2c(-c3ccc(N(C)C)cc3)[nH][nH]c2=O)cc1,u,x,x,n,n,50µM
O=C(O)c1ccc(COc2ccccc2/C=C2/NC(=O)N(c3cccc(Cl)c3)C2=O)cc1,n,n,n,89µM,u,u
O=C1CSC(=S)N1/N=C/c1cc(Br)ccc1O,x,x,n,x,x,x
COc1cccc(C(C)(O)c2nc(-c3cnn(C)c3)cs2)c1 (stereo not drawn),n,x,x,n,n,n
